Screens from PubChem.
FMDV antiviral: foot and mouth disease virus antiviral activity; FMDV antiviral cell-based qHTS; Potency, µM (titrated, usually from 57.9 µM), usual class: inhibitors; actives 1.2% (n = 410,000); calls by dose curve; tested in HEK293T cells; note: read-out not given here; nearly all actives have a fitted effect of over 45% in size
VACV Venus inh: vaccinia inhibition (Venus reporter); Potency, µM (highest dose often 36.5 µM), actives largely listed as inhibitors; AID 720580; actives 0.46% (n = 330,000); Vaccinia virus Venus reporter expression, fluorescence; calls by dose curve; tested in A549 cells; note: nearly all actives have a fitted effect of over 30% in size
HCMV inh: human cytomegalovirus inhibition; HFF cells, HCMV-luciferase reporter, 72 h; active compounds read low; activity change, negative = inhibition, % at 57.5 µM; actives 4.5% (n = 410,000); in the data active = activity change below about -60%; inconclusive = no clear call, values can overlap the other calls; inactive = above about -39%
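Human foreskin fibroblasts infected with luciferase-reporter HCMV at MOI 1 PFU/cell, compounds at two doses. Luciferase measured 72 h post infection; normalized to buffer-only basal and Salinomycin (10uM) controls.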
VACV mCherry inh: vaccinia inhibition (mCherry reporter); Vaccinia virus mCherry reporter infection, fluorescence; Potency, µM (top dose mostly 36.5 µM), hits mostly inhibitors; actives 0.63% (n = 310,000); AID 720579; calls by dose curve; tested in A549 cells; note: nearly all actives have a fitted effect of over 35% in size
HCV inh: blocks hepatitis C virus | Potency, µM (series often up to 41.8 µM), usual class: inhibitors | Huh7.5.1 HCVcc-Cre infection, luciferase reporter, 44 h | AID 651820 | actives 3.4% (n = 340,000)
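Infectious HCVcc-Cre (~0.5 moi) was added to cells just after compound, with cells seeded 4 h earlier at 1,000 per well. Luciferase activity after 44 h culture reported infection; substrate was incubated 15 min at room temperature before reading.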
Sm TGR inh: blocks Schistosoma mansoni thioredoxin glutathione reductase; purified TGR, DTNB reduction, TNB absorbance 405 nm; AID 485364; Potency, µM (titrated, usually from 114 µM), actives largely listed as inhibitors; actives 3% (n = 360,000); note: nearly all actives have a fitted effect of over 60% in size
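TGR 20 nM + NADPH 100 uM (dispensed conc.), cpd preinc 15 min RT; start with NADPH (500 uM addition) then DTNB (15 mM addition). Kinetic TNB absorbance, 405 nm filter. Four-parameter Hill fit across titration.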
Large screens that a line does not name were inactive. Sampled rows, rich in hits. Any-hit rate of the full collection: about 9.3%. Unless noted, calls come from the whole dose curve; as a rule, active = well fitted curve in the direction sought with a large enough effect; inconclusive = small, poorly fitted or top-dose-only effect, or another doubt; inactive = no such curve, though single readings can be large; an effect the other way counts as inactive or inconclusive.

Cc1ccc(C(C(=O)NCC2CCCO2)N(C(=O)c2snc(C(N)=O)c2N)c2ccc3c(c2)OCCO3)cc1 (configuration not stated)	HCV inh inconclusive
Cc1nnc(NC(=O)CCSCCC(=O)Nc2nnc(C)s2)s1	none (no result: Sm TGR inh)
COc1ccc2nc3cccc(OC)c3nc2c1	Sm TGR inh 20µM (no result: VACV Venus inh, VACV mCherry inh)
Cn1c(CO)cnc1S(=O)(=O)Cc1ccc([N+](=O)[O-])cc1	HCV inh inconclusive, Sm TGR inh 28µM (no result: VACV mCherry inh)
S=C(NC1CCCC1)N1CCN(c2ccccn2)CC1	HCMV inh -62
Cc1ccc(-c2nnc(C3CCN(S(=O)(=O)c4ccc(C)c(C)c4)CC3)o2)cc1	HCMV inh inconclusive (no result: HCV inh)
O=C(Nc1ccc2oc(-c3ccccc3)nc2c1)c1ccco1	HCV inh inconclusive
Cc1ccc(-c2nc(CS(=O)CC(=O)NCCCN3CCN(Cc4ccccc4)CC3)c(C)o2)cc1 (configuration not stated)	VACV Venus inh inconclusive, HCMV inh -75, VACV mCherry inh inconclusive, HCV inh 10µM
CC1(C(=O)NCc2cccc(C(F)(F)F)c2)CCN1Cc1ccc2ccccc2c1 (configuration not stated)	HCMV inh -72 (no result: HCV inh, Sm TGR inh)
CSc1cccc(NC(=O)c2ccccc2N(C)S(C)(=O)=O)c1	none (no result: VACV Venus inh, VACV mCherry inh)
Cc1cccc(N2CCN(C(=O)C3CCC(CNS(=O)(=O)c4cccs4)CC3)CC2)c1C (configuration not stated)	VACV Venus inh inconclusive, HCMV inh -61, VACV mCherry inh inconclusive, HCV inh 7.9µM
CCC(=O)N1CCN(c2ccnc3cc(Cl)ccc23)CC1	HCMV inh inconclusive
CCOc1ccccc1N(C)C(=O)c1nn(-c2ccc(OC)cc2OC)c(=O)c2ccccc12	none
Clc1cccc(Cl)c1Cn1cnc2c(NCc3ccco3)ncnc21	none (no result: VACV Venus inh, VACV mCherry inh)
Cc1cc(C)c(C(=O)CSc2nnc(N)s2)c(C)c1	none (no result: VACV Venus inh, VACV mCherry inh)
COc1cccc(-n2c(C)nc3c(cnn3-c3ccc(C)cc3)c2=O)c1	HCMV inh inconclusive, HCV inh inconclusive
COc1ccc([N+](=O)[O-])cc1NC(=O)CCSCCc1ccccn1	none
CCOc1nc2cccc(C(=O)O)c2n1Cc1ccc(-c2ccccc2-c2nn[nH]n2)cc1	none (no result: FMDV antiviral, VACV Venus inh, VACV mCherry inh, HCV inh, Sm TGR inh)
CC(=O)n1cc(CO)c2ccccc21	none
CN(c1ccccc1)S(=O)(=O)c1cccc(NC(=O)C2CC(=O)N(Cc3ccccc3)C2)c1 (configuration not stated)	FMDV antiviral inconclusive, HCV inh 13µM (no result: VACV Venus inh, VACV mCherry inh)
COc1ccc(-c2nc(CS(=O)CC(=O)NCc3ccc(F)cc3)c(C)o2)cc1OC (configuration not stated)	Sm TGR inh inconclusive (no result: HCV inh)
O=C(O)c1ccc(N2C(=O)/C(=C/c3ccc(-c4ccc([N+](=O)[O-])cc4)o3)C=C2c2ccccc2)cc1	FMDV antiviral 16µM, Sm TGR inh 45µM (no result: HCMV inh)
CC12CC[C@H]3[C@@H](CCC4(O)C[C@H](O)CCC34/C=N/NC(=O)c3ccccc3[N+](=O)[O-])C1(O)CCC2C1=CC(=O)OC1 (some centres not stated)	VACV Venus inh 10µM, HCMV inh -77.7, VACV mCherry inh inconclusive
COc1cc(C(=O)OCC(C)=O)cc(NC(=O)c2ccco2)c1OC	HCMV inh -69 (no result: VACV Venus inh, VACV mCherry inh)
C#CCOCCOCCOCCNc1nc(N2CCN(C(=O)[C@H](CCC(=O)O)n3cc(C(N)CC(C)C)nn3)CC2)nc(N2CCN(C(=O)[C@H](Cc3ccc(O)cc3)n3cc(C(N)[C@H](C)CC)nn3)CC2)n1 (some centres not stated)	Sm TGR inh 39.8µM (no result: FMDV antiviral, VACV Venus inh, HCMV inh, VACV mCherry inh, HCV inh)
c1cc2c(cc1C1=NNC(=NC3CC3)SC1)OCCO2	FMDV antiviral inconclusive, HCMV inh -90 (no result: VACV Venus inh, VACV mCherry inh)
Cc1ccc(C)c(S(=O)(=O)Nc2ccc(O)c3ccccc23)c1	Sm TGR inh 22µM (no result: VACV Venus inh, VACV mCherry inh)
COc1cc(/C=C2\SC(=O)NC2=O)ccc1Oc1cnccn1	HCMV inh inconclusive (no result: VACV Venus inh, VACV mCherry inh)
CCN1C/C(=C\c2cccc([N+](=O)[O-])c2)C(=O)/C(=C/c2cccc([N+](=O)[O-])c2)C1	FMDV antiviral 1.12µM, HCMV inh -100.4, HCV inh 2.51µM
CC(C)(C)n1nnnc1C(c1cccs1)N(Cc1ccccc1)Cc1ccco1 (configuration not stated)	FMDV antiviral inconclusive, VACV Venus inh inconclusive, HCV inh 11µM, Sm TGR inh inconclusive
CN(C)CC1CCC/C(=C\c2ccc(OC(=O)/C=C/c3ccccc3)cc2)C1=O (configuration not stated)	FMDV antiviral 40µM, HCV inh inconclusive (no result: Sm TGR inh)
COc1ccccc1OCC(=O)Nc1ccc(S(=O)(=O)Nc2cc(C)on2)cc1	none
O=C(Cc1ccccc1Cl)N/N=C/c1cccnc1	none (no result: VACV Venus inh, VACV mCherry inh)
Cc1ccccc1CN(C)C(=O)[C@H](Cc1ccccc1)NC(=O)c1ccco1	none (no result: VACV Venus inh, VACV mCherry inh)
N#Cc1c(NC(=O)c2ccc([N+](=O)[O-])o2)sc2c1CCC2	VACV Venus inh inconclusive, HCMV inh inconclusive, VACV mCherry inh inconclusive, Sm TGR inh 35µM
